# Screening results as filed in PubChem.
# Glioma ERSR ind: inducers of ER stress response in human glioma cells; AID 602332; hit rate 0.02% among 420,000; Potency, µM, for the others: top-dose activation, actives largely listed as activators; U87-MG GRP78 promoter luciferase reporter, 16 h; note: potency is the fitted concentration of half-maximal effect; series mostly up to about 76 µM; % of control where 0% means no effect; nearly all actives have a fitted effect of over 35% in size
#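 Stably transfected U87-MG glioma cells carrying a GRP78-based luciferase sensor; 16 h compound incubation. Luminescence end-point read 10 min after Bright-Glo addition at room temperature.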
# Nrf2 activator: activators of Nrf2 (ARE) signaling | AREc32 ARE-luciferase reporter (MCF7-derived line), luminescence, 24 h | Potency, µM (doses to about 46.1 µM), for inactives: at the highest dose activation, most hits filed as activators | hit rate 0.31% among 410,000 | AID 624171; note: potency is the fitted concentration of half-maximal effect; % of control where 0% means no effect; nearly all actives have a fitted effect of over 65% in size
#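 Nrf2 activation is followed as ARE-luciferase induction in the AREc32 line after one day of compound treatment; luminescence is read with Steady-Glo.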
# DRD3 agonist: D3 dopamine receptor (human) agonism. D3R DiscoveRx beta-arrestin cells, luminescence, 90 min. max activation, %. hit rate 0.58% among 410,000. AID 652048; in the data active = max activation above about 30%; note: 0% is about no effect
# Target sequence (P35462 whole entry, looked up): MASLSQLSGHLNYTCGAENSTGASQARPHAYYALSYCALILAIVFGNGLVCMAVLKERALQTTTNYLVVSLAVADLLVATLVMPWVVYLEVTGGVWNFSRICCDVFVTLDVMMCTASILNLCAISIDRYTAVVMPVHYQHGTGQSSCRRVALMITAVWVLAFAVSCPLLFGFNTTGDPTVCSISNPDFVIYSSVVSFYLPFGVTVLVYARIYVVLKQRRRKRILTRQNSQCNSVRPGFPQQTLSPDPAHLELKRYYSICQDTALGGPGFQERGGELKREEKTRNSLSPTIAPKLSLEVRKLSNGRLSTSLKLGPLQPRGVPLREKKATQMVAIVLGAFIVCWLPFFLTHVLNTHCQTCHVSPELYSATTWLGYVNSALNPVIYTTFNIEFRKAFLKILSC
#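 Agonist mode: compounds and dopamine controls were applied to plated cells for 90 min at 37 degrees C after an overnight attachment at 1500 cells/well. Luminescent read-out followed 30 - 60 minutes at room temperature with DiscoveRx detection reagent.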
# DRD3 antagonist: D3 dopamine receptor (human) antagonism. P35462. D3R cells, DiscoveRx beta-arrestin luminescence, antagonist mode; stronger effect = lower value. max response, negative = inhibition, %. hit rate 2.5% among 360,000. AID 652054; in the data active = max response below about -50%; inconclusive = no clear call, values can overlap the other calls; note: % is set by controls: 0 for no effect and ±100 for the full control effect
#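 Cells plated overnight at 1500 cells/well, then exposed to library compounds with dopamine controls for 90 minutes at 37 degrees C. DiscoveRx reagent added for 30–60 minutes at room temperature; luminescence read, quantitative HTS format.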
# The depositor's hits bear a star; ? = inconclusive; · = no result shown; ! = not confirmed by another sample. An excerpt weighted towards active compounds, which were near 3% of everything screened. Unless noted, calls come from the whole dose curve; as a rule, active = well fitted curve in the direction sought with a large enough effect; inconclusive = small, poorly fitted or top-dose-only effect, or another doubt; inactive = no such curve, though single readings can be large; an effect the other way counts as inactive or inconclusive.
SMILES,Glioma ERSR ind,Nrf2 activator,DRD3 agonist,DRD3 antagonist
Cc1ccc(OCc2ccc(C(=O)Nc3cc(C)on3)o2)c([N+](=O)[O-])c1,-2.6%,9.2%,-7.8,-12.3
C#CCOCCOCCOCCNc1nc(N2CCN(C(=O)CCCCCCCCCCNC(=O)[C@H](CCCCN)n3cc(C[C@@H](C)CC)nn3)CC2)nc(N2CCN(C(=O)CCCCCCCCCCNC(=O)[C@@H]([C@H](C)O)n3cc(C)nn3)CC2)n1,-11.9%,-3.0%,-12.4,-59.1*
COCCNC(=O)Cn1cnc([N+](=O)[O-])n1,0.4%,0.3%,-5.1,-70.9*
COc1ccc(-c2ccc(-c3noc(-c4ccco4)n3)c(OC)n2)cc1,-2.6%,12.1%,36.6*,28.4
Cc1ccc(C)c(OCC(O)CN2CCc3ccccc3C2)c1C (configuration not stated),-2.5%,0.0%,-15.8,-115.1*
COc1ccc(-c2c(C3C4C=CCC(C)C4C(=O)N3Cc3ccccc3)ccc3ccccc23)cc1OC (configuration not stated),-3.3%,·,·,·
COc1cc2c(cc1OC)CN(C(=O)c1ccc([N+](=O)[O-])o1)CC2,?,12.6µM*,-0.7,-1.8
C=C1C[C@@]23CC[C@H]4[C@@](C)(CCC[C@@]4(C)C(=O)O)[C@@H]2CC[C@]1(O)C3,1.7%,·,·,·
O=[N+]([O-])c1ccc(NN=Cc2cccc3ccccc23)cc1,-1.1%,0.1%,-8.1,-16.8
O=C(c1ccc(CNS(=O)(=O)c2ccccc2)cc1)N1CCN(c2ccccn2)CC1,0.6%,0.1%,1.4,33.2
C[C@H](NC(=O)OC(C)(C)C)C(=O)c1ccco1,-0.2%,·,·,·
Nc1ncc(O)c(N)n1,-5.9%,·,·,·
CSCc1cc(N(C)c2ccccc2)nc(-c2ccccn2)n1,-4.4%,0.0%,-11.2,-75.4*
COCCn1c(SCC(=O)Nc2cccc(OC)c2)nnc1-c1ccc(Cl)cc1,-2.4%,-0.7%,5.8,15.8
Cc1sc(NC(=O)CCl)c(C(=O)c2ccccc2)c1C,?,?,-3.9,-66.3*
O=C(CCNc1ccc(Cl)c(C(F)(F)F)c1)c1ccco1,-14.6%,?,-12.8,3.9
Cn1c(=O)[nH]c(=O)c2c1nc(SCCN1CCCCC1)n2CCCc1ccccc1,-1.8%,-0.4%,3.4,-68.2*
CCC1C(=O)NCCN1Cc1ccc2c(c1)CN(Cc1cccc(OC)c1)CCO2 (configuration not stated),-4.5%,·,·,·
OC[C@H]1O[C@@](CO)(O[C@H]2O[C@H](CO)[C@@H](O)[C@H](O)[C@H]2O)[C@@H](O)[C@@H]1O,-3.8%,·,6.5,·
O=C(NCCN1CCC(n2c(=O)[nH]c3ccccc32)CC1)c1cccs1,·,2.8%,-16.5,-102.7*
CCOC(=O)c1cc(-c2csc(-c3ccc(C(F)(F)F)cc3)n2)on1,-4.9%,-0.3%,10.7,8.8
COc1ccc(C(CNC(=O)COc2ccccc2C)N2CCCCC2)cc1 (configuration not stated),-1.1%,0.3%,-18.7,-10.7
COc1ccc(-c2nc(CN3CCN(Cc4cccc(Cl)c4)CC3)c(C)o2)cc1,1.0%,3.4%,-1.6,-60.3*
Cc1ccc(-c2noc(CCC(=O)Nc3ccc(C)cn3)n2)cc1,1.0%,0.1%,-6.9,-73.0*
Cc1ccc([C@@H]2CC=C(C(=O)O)[C@H](c3ccc(Cl)cc3)N2S(=O)(=O)c2ccc(C)cc2)cc1,1.2%,2.8%,-18.3,?
SMILES,Glioma ERSR ind,Nrf2 activator,DRD3 agonist,DRD3 antagonist
CC(C)CNS(=O)(=O)c1ccc(CCC(=O)Nc2cc(Cl)ccc2Oc2ccccc2)cc1,-2.4%,4.4%,0.7,10.3
Cc1ccc(C2(C)NC(=O)N(CC(=O)N3CCN(S(=O)(=O)c4cccs4)CC3)C2=O)cc1 (configuration not stated),-3.0%,3.3%,0.7,-53.4*
CCN1CCCC1CNC(=O)c1cc2c(OC)c(OC)c(OC)cc2[nH]1 (configuration not stated),-1.6%,0.3%,-44.5,-60.6*
O=C(NCC1CCCO1)c1ccc([N+](=O)[O-])o1 (configuration not stated),?,10µM*,0.2,9.7
O=S1(=O)CCO[C@H]2CCCC[C@@H]2N1Cc1ccccc1F,-2.6%,·,·,·
Cc1c(C(=O)Nc2ccncc2)oc2ccccc12,2.0%,7.8%,51.6*,21.7
CCN(Cc1ccc(NC(C)=O)cc1)CC1CCCN(CCc2cccc(OC)c2)C1 (configuration not stated),-2.9%,2.1%,-5.4,-51.6*
CCCN1C(=O)/C(=C/c2ccc(C)s2)SC1=Nc1ccc(OC)cc1,-1.8%,-0.8%,-9.9,-27.2
Clc1nc(-c2ccccc2)cc(-c2ccccc2)n1,-0.3%,8.91µM*,0.9,15.4
O=C(Cc1ccc([N+](=O)[O-])cc1)NCC1CCCO1 (configuration not stated),0.3%,0.1%,-3.3,8.7
O=C(c1ccco1)N1CCN(C(=O)c2cnn(-c3cccc(F)c3)c2C2CCNCC2)CC1,5.8%,-0.5%,83.9*!,1.0
COc1ccc2occ(C(=O)c3cccs3)c2c1,1.9%,10µM*,-6.9,17.4
COCCNC(=O)C1CCCN(C(=O)Cc2cccc3ccccc23)CC1 (configuration not stated),-0.1%,-0.7%,-10.7,-102.4*
C=C1C(=O)OC2C1CCC(C)=C1C(=O)C3OC3(C)C12 (configuration not stated),-10.8%,-2.9%,-58.3,-129.0*
CC1CCN(S(=O)(=O)c2ccc3c(c2)N(CC(=O)Nc2ccc(F)c(Cl)c2)C(=O)CO3)CC1,-2.8%,-0.5%,1.7,·
CCOC(=O)C1C(C(=O)OC)=C(c2ccc(F)cc2)c2ccc(OC)cc2N1S(=O)(=O)C(F)(F)F (configuration not stated),-5.6%,·,·,·
O=C(NC(=S)NCc1ccccc1)C1CCCCC1,-1.2%,0.0%,-1.5,-53.6*
COc1cc(=O)n2c(c1C(=O)NCc1nonc1C)CCN(C(=O)c1cccc(C)c1C)CC2,1.0%,·,·,·
Cc1ccc(-n2c(C)c3c(C)nnc(C)c3c2C)cc1C,3.0%,0.1%,1.7,-57.9*
CN1CCN(C2Cc3cc(Cl)ccc3Sc3cc(F)ccc32)CC1 (configuration not stated),-6.6%,-0.9%,-54.2,-93.5*
O=C(C[n+]1ccncc1)c1ccc(Br)cc1,-3.9%,·,·,·
CCC1=C2CC[C@H]3C(=O)N(C)C(=O)[C@H]3[C@H]2[C@@]2(Cc3ccccc3)C(=NCCOC)OC(=O)N2C1=O,-1.0%,-1.1%,38.1*,3.7
S=C(Nc1ccc(Nc2ccccc2)cc1)Nc1ccccn1,-0.6%,3.1%,-16.0,-67.0*
S=C(Nc1ccc(Cl)c(Cl)c1)NC1CCCCC1,3.0%,3.6%,-8.7,45.4
CC(C)[C@H](NC(=O)NC1CCN(Cc2ccccc2)CC1)C(=O)O,-3.4%,0.2%,8.2,9.2
O=C(NCc1ccccc1Cl)c1cccc2c1C(=O)c1ccc(-c3ccc(OC(F)(F)F)cc3)cc1S2(=O)=O,-0.2%,-1.2%,30.7*,54.3
CC(C)C(=O)N1CCN(c2ccc(NC(=O)c3ccc([N+](=O)[O-])o3)cc2)CC1,-17.4%,?,-7.0,?
